This is a sample that favours compounds with a hit; in the whole collection about 18% have one here.
IL-1B inflam inh = blocks inflammasome-driven IL-1 beta release. THP-1 LPS/ATP IL-1B secretion, AlphaLISA, 16 h; hits give low values. activity change, % at 57.5 µM. 360,000 compounds, 4.7% hits; in the data active = activity change below about -50%; inconclusive = mostly about -30% to -49%
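Secreted IL-1B measured by AlphaLISA bead assay after 16 h compound exposure of THP-1 cells; compounds (final up to 57.5 uM) added 1 h before LPS (250 ng/mL) and ATP (1.25 mM) stimulation; lower signal means less secretion.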
TDP1 cell noCPT = qHTS for Inhibitors of human tyrosyl-DNA phosphodiesterase 1 (TDP1): qHTS in cells in absence of CPT; Potency, µM (top dose mostly 46.2 µM), for the others: top-dose activity change, negative = growth inhibition, usual class: inhibitors; 420,000 compounds, 15% hits; DT40 Tdp1-/- hTDP1 cells, no CPT, ATP luminescence, 48 h; AID 686978, 2013; note: potency is the fitted concentration of half-maximal effect; nearly all actives have a fitted effect of over 55% in size
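Luminescent ATP content (CellTiter-Glo) served as the growth readout. Knockout chicken DT40 cells expressing human TDP1 were exposed to compounds without camptothecin for a minimum 48 hr at 37 °C.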
Gal4-VP16 FLuc = counter-screen for ROR gamma inhibitors: Gal4-VP16 reporter; Drosophila S2 Gal4-VP16 UAS-luciferase, luminescence, 20 h; Potency, µM (top dose mostly 53.6 µM), for inactives: at the highest dose activity, negative = inhibition, usual class: inhibitors; 310,000 compounds, 3.5% hits; AID 2546;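 note: Gal4-VP16 expression switched on by copper sulfate through the metallothionein promoter; potency is the fitted concentration of half-maximal effect; nearly all actives have a fitted effect of over 50% in size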
RORg inh = ROR gamma (mouse) transcription inhibition | 310,000 compounds, 5.4% hits | Drosophila S2 Gal4-RORgamma UAS-luciferase reporter, 20 h | AID 2551 | Potency, µM (titrated, usually from 53.6 µM), without a hit: top-dose activity change, negative = inhibition, hits mostly inhibitors; note: potency is the fitted concentration of half-maximal effect; nearly all actives have a fitted effect of over 60% in size
Target sequence (P51450 whole entry, looked up, the tested form may be a part): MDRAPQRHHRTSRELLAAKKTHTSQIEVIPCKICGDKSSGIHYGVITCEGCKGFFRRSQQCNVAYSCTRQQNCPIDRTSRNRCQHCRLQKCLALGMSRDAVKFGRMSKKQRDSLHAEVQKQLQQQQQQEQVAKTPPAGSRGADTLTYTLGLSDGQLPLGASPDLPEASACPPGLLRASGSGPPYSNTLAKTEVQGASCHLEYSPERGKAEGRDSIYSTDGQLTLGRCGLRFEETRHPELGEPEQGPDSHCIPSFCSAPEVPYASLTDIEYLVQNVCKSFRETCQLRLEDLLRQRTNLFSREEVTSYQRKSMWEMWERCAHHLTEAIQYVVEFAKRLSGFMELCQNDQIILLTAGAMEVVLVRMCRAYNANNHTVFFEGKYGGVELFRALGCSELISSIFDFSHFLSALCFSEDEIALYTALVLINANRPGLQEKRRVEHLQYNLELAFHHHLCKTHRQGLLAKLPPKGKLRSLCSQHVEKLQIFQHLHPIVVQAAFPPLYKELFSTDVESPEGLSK
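ROR gamma transcriptional activity was tracked as Gal4-UAS luciferase output in stably transfected Drosophila Schneider cells, with compound added 1 hr before 700 uM copper sulfate induction and a 20 hr ambient-temperature incubation.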
DT40 TDP1 CPT = growth inhibition of DT40 Tdp1-/-;hTDP1 cells with camptothecin (screen for TDP1 inhibitors); chicken DT40 Tdp1-/-;hTDP1 cells + 20 nM CPT, ATP luminescence, 48 h; 420,000 compounds, 12% hits; Potency, µM (series often up to 46.2 µM), inactives show at the top dose activity change, negative = growth inhibition, usual class: inhibitors; note: potency is the fitted concentration of half-maximal effect; nearly all actives have a fitted effect of over 55% in size
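Cell growth measured by CellTiter-Glo luminescence after a minimum 48 h, 37 C compound exposure with 20 nM CPT in Tdp1-knockout DT40 cells stably expressing hTDP1, seeded 400/well; qHTS titration format.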
LDHA inh = blocks human lactate dehydrogenase A; P00338; purified LDHA, NADH/diaphorase-resazurin fluorescence; hits give low values; activity change, % (values are at about 110 or 230 µM); 480,000 compounds, 0.15% hits; AID 1347041; in the data active = activity change below about -30%; inconclusive = mostly about -25% to -30%;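 note: plate controls were DMSO wells for no effect and wells without enzyme for full effect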
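Remaining NADH was detected by diaphorase (0.133 mg/mL) converting 37 µM resazurin to fluorescent resorufin, read at 0 and 20 minutes. The preceding 5-minute room-temperature reaction used 2 nM LDHA, 0.2 mM sodium pyruvate and 0.06 mM NADH at pH 7.4.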
* hit, by the source's call; ? = inconclusive; . = no result given; [ ] = another dose, or the depositor's remark. Unless noted, calls come from the whole dose curve; as a rule, active = well fitted curve in the direction sought with a large enough effect; inconclusive = small, poorly fitted or top-dose-only effect, or another doubt; inactive = no such curve, though single readings can be large; an effect the other way counts as inactive or inconclusive. Unless noted, % is set by controls: 0 for no effect and ±100 for the full control effect.

SMILES | IL-1B inflam inh | TDP1 cell noCPT | Gal4-VP16 FLuc | RORg inh | DT40 TDP1 CPT | LDHA inh
CC(Sc1nc(C(F)(F)F)nc2ccccc12)C(=O)N1CCCC1 (stereo unspecified) | . | . | . | . | . | -0.8
CCOc1cc(C2c3c(oc4ccc(F)cc4c3=O)C(=O)N2Cc2ccc(C)cc2)ccc1O (stereo unspecified) | . | ? | . | . | 1.3µM* | 1.4
COc1ccc(NC(=S)N=Nc2c(O)[nH]c3ccccc23)cc1 | 34.1 | 5.8µM* | 3.55µM* | 1.26µM* | 8.2µM* | -1.1
CC(=O)Nc1ccc(NC2=CC(=O)c3ccccc3C2=O)cc1 | 19.1 | -6.0% | ? | -33.2% | 12.6% | 16.0
CC(NC(=S)Nc1ccccc1Cl)C(c1ccccc1)N1CCOCC1 (stereo unspecified) | -19.8 | ? | ? | 3.98µM* | ? | -1.2
O=C(Nc1ccc(CN2CCOCC2)cc1)c1cc2ccccn2n1 | 27.5 | -15.0% | 20µM* | 10µM* | 10.7% | -1.0
CCOC(=O)Nc1ccc2c(c1)C(=NNC(N)=S)c1ccccc1-2 | -95.9* | 3.26µM* | . | . | 6.51µM* | -1.6
CCCC(NC(=O)CCl)c1ccccc1 (stereo unspecified) | -92.5* | 29.1µM* | -28.0% | -40.4% | 13µM* | -13.1
CCOc1cc(/C=C2\COc3ccccc3C2=O)cc(Br)c1OCC(=O)N(C)C | -103.2* | 4.61µM* | 20µM* | ? | 3.66µM* | 9.8
CN(CC(=O)Nc1ccc(Cl)c(Cl)c1)CC(=O)N1CCCCCC1 | -14.7 | 25.9µM* | . | . | ? | -1.2
COCCOc1nc2c(c(=O)n(C)c(=O)n2C)n1Cc1ccccc1 | . | . | . | . | . | 2.4
Cc1ccc(NC(=O)COc2ccc3oc4c(c3c2)CCCC4)nc1 | -1.4 | 8.2µM* | -5.1% | -11.3% | ? | -8.2
CC(C)=CCc1c(O)cc2c(c1O)C(=O)CC(c1ccccc1)O2 (stereo unspecified) | 21.4 | ? | . | . | -1.1% | -4.2
CCOC(=O)c1sc2nc(CC(=O)OC)nc(NCc3ccc(F)cc3)c2c1C | -5.1 | 16.4µM* | -9.3% | 27.2% | 18.4µM* | -17.6
CCN(c1cccc(C)c1)S(=O)(=O)c1ccc2c3c(cccc13)C(=O)N2 | 0.0 | 11.2µM* | -9.6% | 13.9% | ? | 8.2
CC/C(=C/c1ccccc1)c1cc(Oc2ccccc2)cc2oc3ccccc3c12 | . | -17.4% | . | . | -10.2% | .
CCN(CC(=O)Nc1ccccc1OC)C(=O)c1cc(=O)c2cc(C)ccc2o1 | . | . | . | . | . | 4.5
CSc1ccc(Sc2ccc(SC)cc2)cc1 | . | . | . | . | . | -2.1
Cc1cccc(CCNC(=O)c2cc3c(=O)n(C)c4ccccc4c3n2C)c1 | . | ? | . | . | ? | -1.8
CCc1ccc(C2CC(c3ccccc3)Nc3nc(N)nn32)cc1 (stereo unspecified) | 13.2 | -19.0% | -12.2% | -14.8% | -6.2% | -8.4
COc1cc(NS(=O)(=O)c2ccc(NC(C)=O)cc2)nc(OC)n1 | 22.2 | -6.6% | 7.6% | -9.6% | -0.1% | -1.9
COCCCn1c(C)nc2c(c1=O)c1nc3ccccc3nc1n2CCc1ccccc1 | -12.0 | 16.4µM* | -6.5% | 4.4% | ? | -8.7
COc1cccc(NC(=O)c2ncoc2-c2cccs2)c1 | . | . | . | . | . | 5.5
CCN1CCC(NC(=O)c2ccc(S(=O)(=O)Nc3ccccc3)cc2)CC1 | . | . | . | . | . | -9.2
CCn1c(=O)c(C(=O)CN2CCN(Cc3ccc4c(c3)OCO4)CC2)c(N)n(Cc2ccccc2)c1=O | ? | ? | -1.8% | 25.3% | ? | -5.0
CC(C)C(=O)Nc1ccc(S(=O)(=O)NCCn2nc(-c3ccccc3)ccc2=O)cc1 | . | . | . | . | . | -7.1
Cc1cc(C)c(S(=O)(=O)/N=C2\C=C(Nc3ccc(C(=O)O)cc3)C(=O)c3ccccc32)c(C)c1 | -104.3* | 3.66µM* | 10µM* | ? | 3.66µM* | 41.4
CCCOC(=O)/C(=C\c1ccc([N+](=O)[O-])o1)NC(=O)c1ccccc1 | 9.8 | 20.6µM* | 0.1% | -30.5% | 16.4µM* | -4.8
